# Screens as filed in PubChem BioAssay.
# In the library only some 2.8% were active in any assay of this set; here they are far more common.
# RGS4 inh: human RGS4 inhibition | P49798 | AID 504845 | Transcreener GDP fluorescence polarization, RGS4-accelerated GTP hydrolysis | 390,000 compounds, 0.039% hits | Potency, µM (doses to about 114 µM), for inactives: at the top dose activity change, negative = inhibition, most hits filed as inhibitors; active = well fitted inhibition curve with a large enough effect; inconclusive = small, poorly fitted or top-dose-only effect; inactive = no such curve, though single readings can be large or run the other way; also: potency is read from the fitted curve at half-maximal effect; % is scaled to controls: 0 for no effect and ±100 for the full control effect; nearly all actives have a fitted effect of over 75% in size
#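 MLSMR compounds (23 nl, pin-transferred) preincubated 10 min at room temperature with a 500nM (2x) first reagent, then RGS4 at 900nM (2x) plus Transcreener GDP mix added; fluorescence polarization (620/688 nm) read before and after 90 min at 30 °C.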
# DRD3 antagonist: D3 dopamine receptor (human) antagonism | 360,000 compounds, 2.5% hits | D3R cells, DiscoveRx beta-arrestin luminescence, antagonist mode; stronger effect = lower value | max response, negative = inhibition, %; in the data active = max response below about -50%; inconclusive = no clear call, values can overlap the other calls; also: % is scaled to controls: 0 for no effect and ±100 for the full control effect
# Target sequence (P35462 whole entry, looked up): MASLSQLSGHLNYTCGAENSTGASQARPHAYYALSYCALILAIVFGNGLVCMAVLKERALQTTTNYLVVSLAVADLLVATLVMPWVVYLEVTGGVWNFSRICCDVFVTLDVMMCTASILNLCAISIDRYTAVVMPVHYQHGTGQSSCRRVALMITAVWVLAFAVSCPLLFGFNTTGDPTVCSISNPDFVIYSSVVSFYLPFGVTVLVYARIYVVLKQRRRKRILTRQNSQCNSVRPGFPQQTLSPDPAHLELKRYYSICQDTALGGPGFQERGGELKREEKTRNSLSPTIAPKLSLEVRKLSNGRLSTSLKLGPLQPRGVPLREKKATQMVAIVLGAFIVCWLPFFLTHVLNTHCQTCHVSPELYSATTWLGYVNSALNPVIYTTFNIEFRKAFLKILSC
#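 Cells expressing the human receptor were seeded at 1500 cells/well, incubated overnight at 37 degrees C in 5% CO2, then exposed to library compounds with dopamine controls for 90 minutes at 37 degrees C before luminescent detection.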
# Akt phos inh: blocks phosphorylation of Akt. 360,000 compounds, 0.32% hits. Neuro2A IGF-stimulated pAkt S473 HTRF, 20 min; stronger effect = lower value. activity change, % for hits at 50 µM; in the data active = activity change below about -80%; inconclusive = mostly about -51% to -80%; also: % is scaled to controls: 0 for no effect and ±100 for the full control effect
#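 Single-point screen (50 µM final compound) in Neuro2A cells stimulated 20 min with 6 nM IGF at 37 deg C. After lysis, Ser473-phosphorylated Akt read by HTRF (ex 330 nm, em 615/665 nm) as the 665/615 ratio.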
# D3 ag: agonists of human D3 dopamine receptor; D3R DiscoveRx beta-arrestin cells, luminescence, 90 min; max activation, %; 410,000 compounds, 0.58% hits; AID 652048; in the data active = max activation above about 30%; also: 0% is about no effect
#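 Cells at 1500/well, incubated overnight, then treated with pinned compounds (dopamine as control) for 90 min at 37 degrees C. DiscoveRx reagent added for 30 - 60 minutes at room temperature; luminescence read.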
# PI4K2A inh: PI4K2A (human) kinase inhibition. activity change, negative = inhibition, % at 76.9 µM. Q9BTU6. purified PI4K2A, ADP-Glo luminescence, 1 h; stronger effect = lower value. 420,000 compounds, 0.13% hits; in the data active = activity change below about -50%; inconclusive = mostly about -30% to -49%;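 also: -100% = wells without enzyme as full effect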
#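 In this quantitative HTS, ADP production by PI4K2A was quantified luminescently after 1 h at ambient temperature; 100 microM adenosine served as plate-quality control.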
# LDHA block: blocks human lactate dehydrogenase A; purified LDHA, NADH/diaphorase-resazurin fluorescence; stronger effect = lower value; AID 1347041; P00338; activity change, % (values are at about 110 or 230 µM); 480,000 compounds, 0.15% hits; in the data active = activity change below about -30%; inconclusive = mostly about -25% to -30%;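 also: plate controls were DMSO wells for no effect and wells without enzyme for full effect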
#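 LDH5 2 nM; NADH 0.06 mM, pyruvate 0.2 mM; 200 mM Tris pH 7.4, EDTA, Tween-20; 5 min RT. Detection: diaphorase 0.133 mg/mL + resazurin 37 µM, fluorescence ex540/em590 at 0 and 20 min; normalized to enzyme-free and DMSO wells.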
# Active calls of the source: *; i = inactive; u = inconclusive; x = no result shown; ! = a repeat was not active.
SMILES,RGS4 inh,DRD3 antagonist,Akt phos inh,D3 ag,PI4K2A inh,LDHA block
O=C(c1cc2ccccc2oc1=O)N1CCN(Cc2ccc3c(c2)OCO3)CC1,15%,-21,i,11,-4,1
COc1ccc(C)cc1NC(=O)CSc1nnc(-c2ccco2)n1N,14%,-14,i,-6,10,-6
O=C(CC1C=CCC1)NCc1ccco1 (stereo not drawn),x,x,x,x,x,1
OCCC1CN(Cc2cccc(-c3ccco3)c2)CCN1Cc1ccsc1 (stereo not drawn),11%,-77*,i,-10,0,-6
COc1ccc(OC)c(NC(=O)c2cc(=O)c3cc(C)ccc3o2)c1,x,x,x,x,x,9
Cc1ccc(C(=O)O/N=C(\N)c2ccccn2)cc1,-3%,4,i,0,-86*,-6
O=C(NCc1ccccc1)c1cccc(COc2cc(Cl)ccc2Cl)c1,7%,-72*,i,-5,1,-3
CC(C)NC(=O)Cn1c(=O)n(-c2ccccc2)c(=O)c2sccc21,x,x,x,x,x,-41*
c1ccc2c(c1)oc1c(Nc3ccc4c(c3)OCO4)ncnc12,-5%,-27,i,-4,-4,2
N/C(=N\N=C\c1ccc([N+](=O)[O-])cc1)c1nonc1N,5%,-3,i,1,8,-6
O=C(O)CSCc1ccccc1Cl,x,x,x,x,x,0
C=CCc1ccc(OCC(O)CN2CCN(c3ccccc3)CC2)c(OC)c1 (stereo not drawn),-46%,u,i,38*,-2,0
COC(=O)C1=C(C)N(Cc2ccccc2)C(=NCc2ccc(OC)cc2)N[C@H]1c1ccccc1,-1%,-54*,i,-40,1,-10
CC(=O)Oc1ccc(C(=O)Nc2cccc(-c3nc4cc(C)ccc4o3)c2)cc1,x,x,x,x,x,-4
Cc1ccc(NC(=S)NNC(=S)Nc2cccc(C(F)(F)F)c2)cc1,u,-28,i,1,17,-3
COc1ccc(OC)c(C2C(C(=O)c3cccs3)=C(O)C(=O)N2c2cc(C)on2)c1 (stereo not drawn),6%,-69*,i,4,8,0
Cc1ccc2c(c1)COc1c3ccc(C(=O)N[C@@H](CO)C(C)C)cc3nn1-2,15%,0,i,0,-6,-9
NC(=O)c1ccc(SCC(=O)NC2CCCCC2)c([N+](=O)[O-])c1,3%,-52*,i,-13,0,-4
Cc1ccc2oc3nc(C)c(C(=O)Nc4cccc(C(F)(F)F)c4)cc3c(=O)c2c1,27%,-3,-93%*,-7,-3,-17
CCOC(=O)CC1(NC(=O)N2CCCC2c2ccco2)CCCCC1 (stereo not drawn),x,x,x,x,x,-4
COc1ccc(S(=O)(=O)c2c(C)c(C)n(C(C)C)c2NC(=O)c2cccs2)cc1,x,x,x,x,x,-6
CCOc1ccc2nc(NC(=O)c3ccccn3)sc2c1,-9%,-63*,i,-23,u,7
COc1ccc(CC(=O)Nc2cccc3cccnc23)cc1,x,x,x,x,x,10
Cc1ccc(N2CCN(CCCCN3C(=O)C4CCCN4C3=O)CC2)cc1 (stereo not drawn),-4%,-78*,i,-17,-4,0
CCc1cc(=O)oc2cc(C)cc(OCC(=O)O)c12,x,x,x,x,x,6
O=C(CSc1nnnn1C1CCCC1)N1N=C(c2cc3ccccc3o2)CC1c1ccco1 (stereo not drawn),x,x,x,x,x,6
CCC1CCCCN1CCCCOc1cccc(Cl)c1 (stereo not drawn),2%,-96*,i,-21,4,-23
CNc1nc(-c2ccccc2)c2sccc2n1,x,-74*,i,-13,-6,-4
C=CCN(C)CC/C=C1\c2ccccc2CSc2ccccc21,6%,-73*,i,-6,-1,6
Cc1ccc(NC2=C(N3CCCCC3)C(=O)c3ccccc3C2=O)cc1,-23%,-63*,i,-12,-25,22
